Most compounds without a hit are left out; they make up all but 6.9% or so of the library.
S-ASM inh: human S-ASM enzyme inhibition; P17405; placental ASM, HMU-PC fluorogenic substrate, 60 min; Potency, µM (highest dose often 57.5 µM), for inactives: at the top dose activity change, negative = inhibition, actives largely listed as inhibitors; 340,000 tested, 0.006% active; note: potency is the fitted concentration of half-maximal effect
Target sequence (P17405 47-631 limits assumed): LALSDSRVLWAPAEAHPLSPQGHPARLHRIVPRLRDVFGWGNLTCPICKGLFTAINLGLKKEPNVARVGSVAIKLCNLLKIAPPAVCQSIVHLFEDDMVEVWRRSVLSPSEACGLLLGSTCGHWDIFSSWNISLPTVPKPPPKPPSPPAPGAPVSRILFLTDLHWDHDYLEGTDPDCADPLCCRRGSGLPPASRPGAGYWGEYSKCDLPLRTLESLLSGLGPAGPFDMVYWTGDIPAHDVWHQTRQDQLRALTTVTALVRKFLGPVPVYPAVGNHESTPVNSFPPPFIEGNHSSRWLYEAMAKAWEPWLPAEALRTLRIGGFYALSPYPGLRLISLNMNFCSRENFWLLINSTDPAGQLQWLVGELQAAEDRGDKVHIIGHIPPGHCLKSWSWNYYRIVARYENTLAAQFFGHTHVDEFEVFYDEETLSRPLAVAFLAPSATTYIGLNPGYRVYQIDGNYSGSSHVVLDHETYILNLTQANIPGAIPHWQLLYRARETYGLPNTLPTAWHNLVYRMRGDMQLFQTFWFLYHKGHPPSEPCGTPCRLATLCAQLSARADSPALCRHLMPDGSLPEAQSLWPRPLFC
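Steps: dispense placental human ASM, pin compound, wait 10 min at room temperature, add HMU-PC0 substrate at 9 uM final, incubate 60 min at 37 °C, add stop solution raising pH to 10, read fluorescence.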
SW480 rereplic: induces DNA re-replication in SW480 colon adenocarcinoma cells; AID 624297; SW480 DNA re-replication, Hoechst DNA content imaging, 48 h; Potency, µM (highest dose often 46.1 µM), for inactives: top-dose re-replication activation, hits mostly activators; 340,000 tested, 1.8% active; note: potency is the fitted concentration of half-maximal effect; % of control where 0% means no effect; nearly all actives have a fitted effect of over 55% in size
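Image-based read-out: total Hoechst fluorescence of nuclei (405 nm excitation, 500-530 nm emission), with hits raising the fraction of high-intensity nuclei. SW480 colon cells incubated 48 hr with compounds at 37 C.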
KB-3-1 cytotox: KB-3-1 parental cell cytotoxicity. Potency, µM (highest dose often 46.1 µM), actives largely listed as cytotoxic. KB-3-1 viability, CellTiter-Glo ATP luminescence, 72 h. 400,000 tested, 1.4% active; note: potency is the fitted concentration of half-maximal effect; % is set by controls: 0 for no effect and ±100 for the full control effect; nearly all actives have a fitted effect of over 60% in size
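Multi-concentration cytotoxicity screen in KB-3-1 cells grown in DMEM lacking phenol red with 10% FBS. After 72 h at 37 °C with compound, ATP-dependent luminescence was recorded.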
KB-V1 cytotox: KB-V1 MDR subline cytotoxicity; KB-V1 MDR cells viability, CellTiter-Glo, 72 h; Potency, µM (titrated, usually from 46.1 µM), most hits filed as cytotoxic; 400,000 tested, 3.4% active; note: potency is the fitted concentration of half-maximal effect; % is set by controls: 0 for no effect and ±100 for the full control effect; nearly all actives have a fitted effect of over 60% in size
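Cytotoxicity toward P-gp-expressing KB-V1 cells was determined as loss of CellTiter-Glo luminescence after 72 h at 37 degrees C. Compounds were tested in quantitative HTS format across a concentration range, with curves fitted to normalized data.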
MCF10A rerep: DNA re-replication induction in MCF 10a cells; Potency, µM (titrated, usually from 46.1 µM), without a hit: at the highest dose activity, positive = re-replication, hits mostly activators; 350,000 tested, 2.9% active; MCF 10A DNA re-replication, Hoechst nuclear intensity, 48 h; note: potency is the fitted concentration of half-maximal effect; % of control where 0% means no effect; nearly all actives have a fitted effect of over 50% in size
Giardia killer: Giardia lamblia killing. Giardia lamblia trophozoite viability. activity change, % at 7.66 µM, hits read low. 340,000 tested, 0.15% active. AID 540267; in the data active = activity change below about -80%; inconclusive = between about -30% and that limit;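 note: parasites exposed to compound for two days anaerobically before the ATP read; % is set by controls: 0 for no effect and ±100 for the full control effect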
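Compounds were tested on trophozoites seeded at 100 cells/well and held 48 hrs at 37 deg C anaerobically. An ATP-based luminescent kit measured the remaining live cells.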
Starred values were filed as active, the others as inactive. Unless noted, calls come from the whole dose curve; as a rule, active = well fitted curve in the direction sought with a large enough effect; inconclusive = small, poorly fitted or top-dose-only effect, or another doubt; inactive = no such curve, though single readings can be large; an effect the other way counts as inactive or inconclusive.

What do the screens show for `COc1ccc(Nc2nc3ccccc3n3nnnc23)cc1`?
S-ASM inh: 107.4%; SW480 rereplic: 3.5%; KB-3-1 cytotox: inactive; KB-V1 cytotox: 5.8µM*; MCF10A rerep: 8.5%; Giardia killer: 21.9

What do the screens show for `Cc1ccc(C)c(N2CCN(C(=O)C3CCN(Cc4nc(-c5cccc(Cl)c5)oc4C)CC3)CC2)c1`?
KB-3-1 cytotox: inconclusive; KB-V1 cytotox: inactive

What do the screens show for `COc1ccc2nc(C)cc(SCC(=O)NNC(=O)COc3ccccc3)c2c1`?
S-ASM inh: 8.4%; SW480 rereplic: -6.3%; KB-3-1 cytotox: inactive; KB-V1 cytotox: inconclusive; MCF10A rerep: 7.0%; Giardia killer: -10.5

What do the screens show for `CC1Cc2ccccc2N1C(=O)c1ccnc(C(C)(C)C)c1` (centres undefined)?
S-ASM inh: -0.7%; SW480 rereplic: 1.6%; KB-3-1 cytotox: inactive; KB-V1 cytotox: inactive; MCF10A rerep: 22.7%; Giardia killer: 12.9

How did Cc1cc(C)nc(/N=C(\N)Nc2ccc(OCc3ccccc3)cc2)n1 do in these assays?
S-ASM inh: -6.6%; SW480 rereplic: inconclusive; KB-3-1 cytotox: inconclusive; KB-V1 cytotox: inconclusive; MCF10A rerep: inconclusive; Giardia killer: 16.4

How did Cc1ccc(N(NC(=O)C(O)(c2ccccc2)c2ccccc2)C(=O)CCl)cc1 do in these assays?
S-ASM inh: -0.3%; SW480 rereplic: 18.4µM*; KB-3-1 cytotox: inconclusive; KB-V1 cytotox: inconclusive; MCF10A rerep: 23.1µM*; Giardia killer: -14.5

Results for O=C(Nc1ccc(Cl)c(-c2nc3ccccc3[nH]2)c1)c1cccnc1 ?
S-ASM inh: -10.9%; SW480 rereplic: 2.8%; KB-3-1 cytotox: inactive; KB-V1 cytotox: 20.6µM*; MCF10A rerep: 1.4%; Giardia killer: 22.7

Results for Cc1cccc(SCC(=O)Nc2ccccc2[N+](=O)[O-])c1 ?
S-ASM inh: 0.5%; SW480 rereplic: 4.9%; KB-3-1 cytotox: inactive; KB-V1 cytotox: inactive; MCF10A rerep: 4.9%; Giardia killer: -2.2

What do the screens show for `Cc1ccc(C(=O)C2CCN(CC(=O)Nc3ccc4c(c3)OCCO4)CC2)cc1`?
S-ASM inh: 1.8%; SW480 rereplic: 1.1%; KB-3-1 cytotox: inactive; KB-V1 cytotox: 11.6µM*; MCF10A rerep: 25.2%; Giardia killer: -8.7

What do the screens show for `O=C(Nc1ccccc1N1CCCCC1)c1ccc(-c2ccc(Cl)cc2)o1`?
S-ASM inh: -10.2%; SW480 rereplic: 2.91µM*; KB-3-1 cytotox: 8.2µM*; KB-V1 cytotox: 20.6µM*; MCF10A rerep: inconclusive; Giardia killer: 2.3

What do the screens show for `Fc1cccc2sc(Nc3nnc(-c4ccco4)o3)nc12`?
S-ASM inh: 90.8%; SW480 rereplic: inconclusive; KB-3-1 cytotox: inconclusive; KB-V1 cytotox: 9.2µM*; MCF10A rerep: 7.31µM*; Giardia killer: -19.3

How did Oc1cccc(C(Nc2nccs2)c2ccc3cccnc3c2O)c1 (centres undefined) do in these assays?
S-ASM inh: 4.9%; SW480 rereplic: inconclusive; KB-3-1 cytotox: 3.26µM*; KB-V1 cytotox: inconclusive; MCF10A rerep: 11.6µM*; Giardia killer: 5.3

What do the screens show for `Cc1ccc(Cl)cc1N1CCN(C(=O)c2ccc(NS(=O)(=O)c3c(C)noc3C)cc2)CC1`?
S-ASM inh: -10.9%; SW480 rereplic: inconclusive; KB-3-1 cytotox: inactive; KB-V1 cytotox: inactive; MCF10A rerep: 14.6µM*; Giardia killer: 7.0

What do the screens show for `Cc1ccc(N(C)S(=O)(=O)c2cccc(C(=O)OCC(=O)N3CCCC(C)C3)c2)cc1` (centres undefined)?
S-ASM inh: 0.0%; SW480 rereplic: -4.8%; KB-3-1 cytotox: inactive; KB-V1 cytotox: 20.6µM*; MCF10A rerep: 9.4%; Giardia killer: 2.3

How did CC1(C)CC(=O)c2sc(NC(=O)C(C)(C)C)nc2C1 do in these assays?
S-ASM inh: 15.8%; SW480 rereplic: 1.9%; KB-3-1 cytotox: inactive; KB-V1 cytotox: inactive; MCF10A rerep: 6.8%; Giardia killer: -7.9

What do the screens show for `CCCCN(CCCC)c1nc2ccccc2nc1NS(=O)(=O)c1ccc(NC(C)=O)cc1`?
S-ASM inh: 48.4%; SW480 rereplic: 20.6µM*; KB-3-1 cytotox: inactive; KB-V1 cytotox: inactive; MCF10A rerep: 11.6µM*; Giardia killer: 2.0

High-throughput results as filed in PubChem BioAssay.
